Compounds with a hit are over-represented: about 2.9% of the library has one in this group of screens.
proKLK7 act – activators of human kallikrein-7 zymogen. AID 652039. activation, % at 7 µM. P49862. 0.9% of 370,000 active. purified proKLK7, EDANS-DABCYL substrate fluorescence; 100% is mature enzyme control, 0% vehicle;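 active means activation above the mean of all tested compounds plus 3 SD, computed per campaign excluding outliers beyond control limits, cut at about 13% in these data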
Target sequence (P49862 whole entry, looked up): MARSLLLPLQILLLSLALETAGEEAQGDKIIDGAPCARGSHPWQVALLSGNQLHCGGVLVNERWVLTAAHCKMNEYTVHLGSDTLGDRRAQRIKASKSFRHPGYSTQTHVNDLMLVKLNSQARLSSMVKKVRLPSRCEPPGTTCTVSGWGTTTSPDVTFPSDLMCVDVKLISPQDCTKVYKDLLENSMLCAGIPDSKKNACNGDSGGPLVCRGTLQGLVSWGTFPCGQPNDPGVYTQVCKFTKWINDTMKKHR
SMARCA2 act – increases SMARCA2 function in MMTV reporter cells; MG213 cells, MMTV-luciferase reporter, dexamethasone, overnight; activation, % at 9.1 µM; 1% of 370,000 active; in the data active means activation above about 7.8%
FAS TE block – blocks the thioesterase domain of human fatty acid synthase | recombinant FAS-TE, OMFH fluorogenic substrate, fluorescence endpoint | P49327 | 0.67% of 360,000 active | inhibition, % at 15 µM;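 active means compounds whose normalised, plate-corrected inhibition of enzyme fluorescence in the single-dose primary screen is 50% or more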
GAA850 FXN act – increases GAA850 frataxin promoter reporter activity. HEK293 lucGAA850 FXN promoter luciferase reporter, 24 h; percent of 10 µM SAHA response. activation, % at 6 µM. 0.56% of 360,000 active;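 active means activation above the average of all compounds screened plus 3 SD, cutoff fixed separately per campaign, cut at about 7.5% in these data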
FAS-TE inh conf – confirmation of human fatty acid synthase thioesterase inhibitors; shares compounds with FAS TE block; recombinant FAS-TE, OMFH fluorogenic substrate, fluorescence; inhibition, % at 15 µM; 45% of 2,300 active; AID 624325;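 active means compounds inhibiting the enzyme by at least 50% at 15 µM in any one of the replicates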
Numbers stand for hits; - = inactive; . = not tested or not shown.

SMILES	proKLK7 act	SMARCA2 act	FAS TE block	GAA850 FXN act	FAS-TE inh conf
O=C(O)CSc1nc2sc3c(c2c(=O)n1-c1ccccc1)CCC3	-	-	-	-	.
O=C(CC1C[C@H](C(=O)N2CCOCC2)[C@@]2(CCC3CCCC3)c3[nH]c4ccccc4c3CCN2C1=O)NCCc1ccccn1 (stereo partly specified)	-	-	80.5	-	90.7
Cc1cc(C)c(C#N)c(N2CCN(CCOc3ccc(Cl)cc3)CC2)n1	-	-	50.1	-	-
CCOC(=O)C1(CCOc2ccccc2)CCN(Cc2cc(OC)ccc2OC)CC1	-	-	-	-	.
Cc1ccc(OCCNC(=O)CNC(=O)c2ccc(Cl)c([N+](=O)[O-])c2)cc1	-	-	62	-	54
CC(C)c1ccccc1NC(=O)COC(=O)c1cc([N+](=O)[O-])ccc1N1CCOCC1	-	-	74.4	-	64.5
O=C(NCCc1cccc(Cl)c1)c1cc([N+](=O)[O-])ccc1Cl	-	-	64	-	-
Fc1cccc(-c2cc3nc4c(c(N5CCC6(CC5)OCCO6)n3n2)CCCC4)c1	-	-	54.9	-	-
N#CC(C#N)=c1ccc2c(c1)N1C3=C(CCCC3)CC3CCCCC31N=2 (stereo unspecified)	-	-	51.3	-	-
COc1ccc([C@H]2CC(=O)C=C(c3ccc(Cl)c(C(F)(F)F)c3)C2)cc1	-	-	54	-	-
Cc1ccc(-c2nnc(NCc3nc4ccccc4[nH]3)c3ccccc23)cc1S(=O)(=O)N1CCCCC1	-	-	68.7	-	-
CNC(=S)N1CCN(c2c(F)cc3c(=O)c(C(=O)O)cn(C4CC4)c3c2OC)CC1C (stereo unspecified)	-	-	-	-	.
Cc1cc2ncn(/N=C/c3ccc(-c4ccccc4)o3)c2cc1C	-	-	50.2	-	-
Cc1c(C(=O)Nc2cccc(Cl)c2)oc2ccc(S(=O)(=O)N3CCC4(CC3)OCCO4)cc12	.	.	66	-	-
CC(=O)c1cc2c(ccc3ccccc32)oc1=O	-	-	-	-	.
Cc1cc(C(=O)CN(Cc2ccc(F)cc2)S(=O)(=O)c2ccc3c(c2)OCCO3)c(C)n1C	-	-	-	-	.
Cc1cc(NC(=O)CSc2nc(-c3cccs3)cc(C(F)(F)F)n2)no1	-	-	-	-	.
O=C(CC1C[C@H](C(=O)N2CCOCC2)[C@@]2(CCC3CCCC3)c3[nH]c4ccccc4c3CCN2C1=O)NCC12CC3CC(CC(C3)C1)C2 (stereo partly specified)	-	-	88.8	-	-
CC(C)c1ccccc1OCCCCCN1CCOCC1	-	-	-	-	.
COc1ccc(C(=O)OCC(=O)NCCCc2ccccc2)cc1[N+](=O)[O-]	-	-	78.8	-	78.7
CC(C)(C)OC(=O)CNC(=O)c1[nH]cnc1C(=O)N[C@@H](CCCCNC(=O)OC(C)(C)C)C(=O)OC(C)(C)C	-	-	87.0	-	92.4
COc1cccc(CN2CCSCC2)c1OC	-	-	-	-	.
O=C(COC(=O)C1CCCCC1)Nc1cc([N+](=O)[O-])ccc1F	-	-	62.6	-	69.1
CC1(C)CC(=O)C=C(c2ccc(COC(=O)c3ccccc3)cc2)C1=O	-	-	64.1	-	43.2
Cc1ccc(S(=O)(=O)N(C(=O)c2ccncc2)c2ccc3oc4c(c3c2)CCCC4)cc1[N+](=O)[O-]	-	-	54	-	-
SMILES	proKLK7 act	SMARCA2 act	FAS TE block	GAA850 FXN act	FAS-TE inh conf
COc1ccc2[nH]c3c(c2c1)CCN1C(=O)C(CC(=O)NCCc2ccccn2)C[C@H](C(=O)N2CCOCC2)[C@@]31CCC1CCCC1 (stereo partly specified)	-	-	61.4	-	45.6
O=C(CC1C[C@H](C(=O)N2CCOCC2)[C@@]2(CCC3CCCC3)c3[nH]c4ccccc4c3CCN2C1=O)NCCN1CCOCC1 (stereo partly specified)	-	-	76.2	-	87.4
O=S(=O)(c1ccc(-c2csc(Nc3ccc(F)cc3)n2)cc1)N1CCCC1	-	-	65.2	-	45.7
CC(C)(C)c1ccc(OCCC(=O)Nc2cccc(S(=O)(=O)NC3=NCCCCC3)c2)cc1	-	-	-	-	.
Cc1cnc(NC(=O)c2ccc3c(c2)C(=O)N(Cc2ccco2)C3=O)s1	-	-	-	-	.
C/C(=N\NS(=O)(=O)c1ccc(Cl)c([N+](=O)[O-])c1)c1cc2ccccc2o1	-	-	53.9	-	59.1
O=C(Cc1ccccc1)NCCc1cnc[nH]1	-	-	-	-	.
COc1ccc(-c2csc(NC(=O)c3ccccc3NS(=O)(=O)c3ccc(C)cc3)n2)cc1	-	-	56	-	49
O=C(CCC(=O)Nc1cccc(Cl)c1)N/N=C/c1cc([N+](=O)[O-])ccc1O	-	-	65.2	-	82.8
Cc1cc2c(=O)oc(-c3ccccc3Br)nc2s1	-	-	59	-	65
CNC(=O)NC(=O)CSc1cccc(C(F)(F)F)c1	-	-	-	-	.
CC(=O)Nc1ccc(S(=O)(=O)NNC(=O)c2ccc(C)cc2)cc1	-	-	-	-	.
O=C1CC(NS(=O)(=O)c2cccnc2)CN1c1ccc(F)cc1 (stereo unspecified)	-	-	-	-	.
CC(C)CNC(=O)c1nn(Cc2ccccc2)c(=O)c2ccccc12	-	-	-	-	.
Cc1cc(C)nc(NS(=O)(=O)c2ccc(NC(=O)c3cc4c(=O)n5cccc(C)c5nc4n3C)cc2)n1	.	.	-	-	.
C[C@H](NC(=O)c1nc[nH]c1C(=O)N[C@@H](CCCCNC(=O)OC(C)(C)C)C(=O)OC(C)(C)C)C(=O)OC(C)(C)C	-	-	73.3	-	62.1
Cc1csc(NC(=O)[C@@H](NC(=O)c2ccccc2)C(C)C)n1	-	-	-	-	.
Cc1cc2c(=O)oc(-c3ccc(F)cc3)nc2s1	-	-	-	-	.
Cc1ccc(C(=O)N2CCC3(CC2)Oc2ccc(F)cc2C(=O)C32CC(c3ccccc3)=NO2)s1 (stereo unspecified)	-	-	71.8	-	-
O=C(N/N=C/c1ccccc1)c1ccco1	-	-	-	-	.
CN(C(=O)c1ccc(NC(=O)Cc2cccc(NC(=O)C3CCCN(S(=O)(=O)c4cccc([N+](=O)[O-])c4)C3)c2)cc1)C1CC1 (stereo unspecified)	-	-	-	-	.
CC(NC(=O)CCc1nnc(Cc2cccc(C(F)(F)F)c2)o1)C1CC1 (stereo unspecified)	-	-	-	-	.
CC(=O)NN1C(=O)c2ccccc2NC1c1ccccc1O (stereo unspecified)	-	-	-	-	.
CCn1c2ccccc2c2nnc(SCC(N)=O)nc21	-	-	-	-	.

Screens: PubChem, several laboratories
